Sampled rows, rich in hits. Any-hit rate of the full collection: about 0.85%.
CCT chaperon mod – High-Throughput Screening for Modulators of Cytosolic Chaperonin Activity. activity change, % (test concentration not listed), hits read low. actives 0.3% (n = 360,000). purified chaperonin ATPase assay, HTRF ADP detection, 30 min. AID 651819, 2012; in the data active = activity change below about -30%; also: % is scaled to controls: 0 for no effect and ±100 for the full control effect
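TRiC (40 or 20 nM final, by batch activity) in 30 mM Tris pH 7.4, 100 mM KCl, 5 mM MgCl2, 1 mM DTT was treated with compound at 76 uM single dose, then 10 uM ATP, 30 min at 37 °C. ADP was read by HTRF Transcreener.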
pAkt inh – HTS Assay for Inhibitors of Akt Phophorylation: Primary Screen | Neuro2A IGF-stimulated pAkt S473 HTRF, 20 min; stronger effect = lower value | activity change, % for hits at 50 µM | actives 0.32% (n = 360,000) | AID 651550, 2012; in the data active = activity change below about -80%; inconclusive = mostly about -51% to -80%; also: % is scaled to controls: 0 for no effect and ±100 for the full control effect
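Neuro2A cells (4,500/well, DMEM with 0.5% FBS) were treated with compound at a single 50 µM final concentration, stimulated with 6 nM IGF for 20 min at 37 °C, and lysed. Phospho-Akt Ser473 was read by HTRF as 665/615 ratio ×10^4.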
Glioma ERSR ind – qHTS for Inducers of the Endoplasmic Reticulum Stress Response (ERSR) in Human Glioma: qHTS; U87-MG GRP78 promoter luciferase reporter, 16 h; Potency, µM, for the others: at the highest dose activation, most hits filed as activators; actives 0.02% (n = 420,000); AID 602332, 2012; also: potency is read from the fitted curve at half-maximal effect; series mostly up to about 76 µM; % of control where 0% means no effect; nearly all actives have a fitted effect of over 35% in size
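Stably transfected U87-MG glioma cells carrying a GRP78-based luciferase sensor; 16 h compound incubation. Luminescence end-point read 10 min after Bright-Glo addition at room temperature.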
IDH1 R132H inh – qHTS for Inhibitors of mutant isocitrate dehydrogenase 1 (IDH1): qHTS; actives 0.093% (n = 390,000); Potency, µM (highest dose often 76.6 µM), inactives show at the highest dose activity change, negative = inhibition, actives largely listed as inhibitors; IDH1-R132H enzyme, NADPH consumption, diaphorase/resazurin fluorescence; Isocitrate dehydrogenase [NADP] cytoplasmic (Homo sapiens), O75874; also: potency is read from the fitted curve at half-maximal effect; % is scaled to controls: 0 for no effect and ±100 for the full control effect; nearly all actives have a fitted effect of over 65% in size
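IDH1-R132H (0.5 ug/mL) preincubated 30 min with compound, then NADPH (0.016 mM) and alpha-KG (2 mM) added; 80 min at RT, pH 7.5. Remaining NADPH coupled via diaphorase/resazurin to fluorescence (540/590 nm); concentration-response curves normalized to no-enzyme control.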
GLS inhibitor – qHTS for Inhibitors of Glutaminase (GLS); Glutaminase kidney isoform, mitochondrial (Homo sapiens), O94925; GLS enzymatic activity, qHTS titration; Potency, µM (top dose mostly 45.5 µM), for inactives: at the top dose activity change, negative = inhibition, most hits filed as inhibitors; actives 0.21% (n = 410,000); AID 624170, 2012; also: potency is read from the fitted curve at half-maximal effect; % is scaled to controls: 0 for no effect and ±100 for the full control effect
Target sequence (O94925 whole entry, looked up, canonical isoform): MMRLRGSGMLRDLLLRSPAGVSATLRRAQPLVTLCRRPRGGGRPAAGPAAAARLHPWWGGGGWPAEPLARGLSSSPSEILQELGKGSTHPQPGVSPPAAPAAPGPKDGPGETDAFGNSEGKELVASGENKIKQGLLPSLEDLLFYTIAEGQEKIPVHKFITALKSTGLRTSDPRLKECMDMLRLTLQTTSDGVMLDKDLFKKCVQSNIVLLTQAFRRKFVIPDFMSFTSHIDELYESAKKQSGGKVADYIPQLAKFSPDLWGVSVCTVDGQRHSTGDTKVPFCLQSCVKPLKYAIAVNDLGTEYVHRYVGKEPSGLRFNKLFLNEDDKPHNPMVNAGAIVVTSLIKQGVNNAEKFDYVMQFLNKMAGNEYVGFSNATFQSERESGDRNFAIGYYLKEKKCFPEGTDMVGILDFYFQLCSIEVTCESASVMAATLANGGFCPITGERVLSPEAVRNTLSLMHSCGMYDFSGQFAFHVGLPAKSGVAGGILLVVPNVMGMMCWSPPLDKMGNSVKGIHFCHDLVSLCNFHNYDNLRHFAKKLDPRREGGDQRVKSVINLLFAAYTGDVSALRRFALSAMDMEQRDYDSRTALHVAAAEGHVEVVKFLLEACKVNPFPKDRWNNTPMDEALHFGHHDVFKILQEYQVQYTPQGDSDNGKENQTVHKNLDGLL
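hKGA in 45 mM KH2PO4 (pH 8.2), 0.02% Tween-20 with compound, then 1mM L-Glutamine (stock as added) plus glutamate oxidase/HRP/Amplex red coupling mix. Fluorescence read initially and after 30 min at RT; signal change reflects glutamate formation.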
MmCpn inh – Inhibitors of TCP-1 ring complex (TRiC) of Methanococcus maripaludis (MmCpn): qHTS; Chaperonin Mm-Cpn (Methanococcus maripaludis); purified Mm-Cpn ATPase, ADP Transcreener TR-FRET; Potency, µM (highest dose often 76.9 µM), without a hit: at the top dose activity, negative = inhibition, most hits filed as inhibitors; actives 0.031% (n = 330,000); AID 504842, 2011; also: potency is read from the fitted curve at half-maximal effect; % is scaled to controls: 0 for no effect and ±100 for the full control effect; nearly all actives have a fitted effect of over 80% in size
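Purified archaeal chaperonin (25 nM final) was preincubated with compound for 10 min at 37°C, then ATP (10 uM final) was added for 30 min at 37°C in Tris pH 7.4/KCl/MgCl2/DTT buffer. ADP was quantified by HTRF Transcreener TR-FRET.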
* = called active by the depositor; i = inactive; ? = inconclusive; · = not tested or not shown; ! = not active in a repeat. Unless noted, calls follow the shape of the dose curve; as a rule, active = well fitted curve in the direction sought with a large enough effect; inconclusive = small, poorly fitted or top-dose-only effect, or another doubt; inactive = no such curve, though single readings can be large; an effect the other way counts as inactive or inconclusive.

SMILES	CCT chaperon mod	pAkt inh	Glioma ERSR ind	IDH1 R132H inh	GLS inhibitor	MmCpn inh
COc1ccc(CCc2nc(C)ccc2O)cc1	-66.9*!	i	1.7%	3.2%	24.0%	0.4%
CCC(O)CNC(=O)c1cnn(-c2nccc(-c3cc(C)sc3C)n2)c1C1CC1 (configuration not stated)	·	·	3.9%	·	·	·
O=C(NNc1cccc(Cl)n1)c1c(F)cccc1F	1.4	i	12.7%	-5.8%	7.94µM*	0.4%
COc1ccc(S(=O)(=O)NCCc2cn3nc(C)c(C)nc3n2)cc1F	1.0	i	-4.0%	-4.3%	-0.6%	-4.9%
O=C(O)c1[nH]c2ccccc2c1C(c1ccccc1)c1c(C(=O)O)[nH]c2ccccc12	2.7	i	-1.8%	-2.2%	11.2µM*	1.5%
NC(=O)C1CCN(c2nc(-c3ccc4c(c3)OCO4)cs2)CC1	·	·	·	·	·	-0.4%
COc1ccnc2c1c(=O)n(Cc1ccccc1Cl)c(=O)n2C	0.4	i	-2.6%	-6.4%	12.6µM*	1.1%
O=C(CC1SC(=O)N(c2ccccc2)C1=O)Nc1ccccc1 (configuration not stated)	-1.4	i	7.8%	7.3%	35.2%	0.3%
COc1ccc(CC(=O)Nc2nc(C(C)(C)C)cs2)cc1	-67.3*	i	2.1%	-4.0%	1.3%	3.5%
COc1cc(C2(c3ccc(O)c(OC)c3)C(=O)N(C)c3ccc(Br)cc32)ccc1O	1.5	i	-4.4%	-12.6%	-0.9%	·
COc1ccccc1-n1cnc2sc(C)c(C)c2c1=O	-94.0*	i	1.6%	-7.6%	3.7%	-2.5%
C[C@@H]1CN(Cc2ccc3c(c2)CN(C(=O)c2ccc(Oc4ccccc4)o2)CCO3)C[C@H](C)O1	·	·	-5.4%	·	·	·
CCn1c(SCC(=O)NCc2ccc3c(c2)OCO3)nnc1-c1ccncc1	-53.4*	i	-1.3%	0.0%	16.8%	0.4%
COc1ccc(CCNC(=O)CCCn2c(=O)c3cccn3c3cccnc32)cc1OC	·	·	-2.3%	-2.1%	-2.1%	·
COc1ccc2nc(NC(=O)c3cc(C)oc3C)sc2c1	2.0	i	0.9%	6.1%	6.2%	-7.2%
CC(C)N1CCN(C(=O)c2cnn(-c3nccc(-c4ccc5c(c4)OCO5)n3)c2-c2ccco2)CC1	·	·	-5.5%	·	·	·
COc1ccccc1N1CCN(C2CCCN(C(=O)c3ccsc3)C2)CC1 (configuration not stated)	2.8	i	-4.3%	10.1%	0.8%	·
CCCNS(=O)(=O)c1ccc(OCC(=O)NCc2ccc3c(c2)OCO3)cc1	0.6	-102.0%*	-0.6%	5.5%	-4.7%	-0.1%
COc1ccccc1/C=C(/CC(=O)NCc1ccccc1)c1nc2ccccc2s1	-33.9*	i	-2.4%	-1.6%	1.9%	-2.5%
CNC(=O)CSc1nnc(-c2ccncc2)n1Cc1ccccc1	-4.2	-111.8%*	-0.2%	-1.4%	-7.6%	-1.0%
CCCOc1ccc(C2C(C(=O)c3ccc(C)o3)=C(O)C(=O)N2Cc2ccco2)cc1 (configuration not stated)	0.0	i	-1.1%	?	-2.0%	-4.1%
CSc1nnc(CNC(=O)c2cccc3ccccc23)n1-c1ccccc1C	·	·	-3.8%	·	·	·
COc1ccc(N2C(=O)CC(NNC(=O)c3cccnc3)C2=O)cc1 (configuration not stated)	-43.0*	i	-2.8%	-3.8%	24.2%	-0.2%
CC1CCCN(C(C(=O)Nc2ccc3c(c2)OCO3)c2ccccc2)C1 (configuration not stated)	-1.6	i	-3.1%	5.0%	-0.7%	1.2%
COc1cc(CNc2ccc(N3CCN(C(C)=O)CC3)cc2)ccc1OCc1ccccc1	-1.8	i	3.7%	10.9%	12.6µM*	-5.5%
SMILES	CCT chaperon mod	pAkt inh	Glioma ERSR ind	IDH1 R132H inh	GLS inhibitor	MmCpn inh
O=C(CSc1nnc(CNC(=O)c2c(F)cccc2Cl)o1)Nc1ccc2c(c1)OCCO2	1.0	i	0.6%	-1.3%	-0.7%	-8.7%
CCOC(=O)/C(C#N)=C/Nc1ccsc1C(=O)OC	-49.1*	i	1.5%	-4.4%	-1.0%	1.2%
CCC(=O)N1CCc2cc(Br)cc(S(=O)(=O)NCCN3CCCC3)c21	2.0	i	-3.1%	-7.2%	3.6%	-1.7%
O=C1CCC(C(=O)Nc2cccc(C(F)(F)F)c2)N1 (configuration not stated)	-6.9	i	-4.3%	2.1%	0.7%	0.2%
COc1ccc(-n2c3c(cc(-c4nc(-c5ccc(C)cc5)cs4)c2=O)C(=O)CC(C)(C)C3)cc1	·	·	-1.6%	-5.8%	-10.7%	·
CCOC(=O)N1CCN(S(=O)(=O)c2ccc(C)c(C)c2)CC1	0.5	-99.0%*	-3.0%	2.5%	-3.4%	0.6%
COc1ccccc1N(CC(=O)NC1CCCC1)C(=O)c1csnn1	1.9	-121.1%*	?	2.3%	-10.4%	1.4%
CC(C)=CCC/C(C)=C\CC/C(C)=C\CC/C=C(\C)CC/C=C(\C)CCC=C(C)C	·	·	-2.6%	·	6.2%	·
CN(C)c1ccc(C(c2nnnn2C(C)(C)C)N2CCc3ccccc3C2)cc1 (configuration not stated)	·	·	·	·	·	1.0%
CC/C(=N\n1nnnc1Nc1ccccc1)c1ccccc1	-1.3	-113.2%*	-0.9%	1.0%	16.5%	-0.7%
NC(=O)c1ccc(N2CCN(c3ccc(O)cc3)CC2)c([N+](=O)[O-])c1	-0.3	i	-1.9%	1.8%	12.6µM*	-6.6%
Cc1nc2c(c(=O)c3ccccc3n2C)c(=O)n1C1CCCCCC1	-2.0	i	-3.9%	4.4%	-2.6%	-1.8%
Cc1cc(C)c(NC(=O)CCCC(=O)O)c(Cl)c1	-50.1*	i	-4.9%	3.3%	-3.6%	0.9%
COC(=O)c1c(-c2cc(OC)cc(OC)c2)sc2ccc(OC)cc12	1.1	i	5.8%	-3.2%	11.4%	35.5µM*
CN(CC(=O)Nc1ccc(F)cc1)C(=O)COC(=O)c1ccc(-c2ccccc2)cc1	-31.2*	i	-2.1%	1.5%	-3.1%	-1.0%
CC1CCC(NC(=O)C2CCN(c3nc4ccccc4s3)CC2)CC1 (configuration not stated)	-36.3*	i	-4.4%	-3.9%	-1.5%	-0.5%
